# Compound activity (PubChem)
# CHX counter = counter-screen for Shiga toxin inhibitors: cycloheximide protein synthesis inhibition | cell reporter, cycloheximide protein synthesis inhibition counterscreen | actives 12% (n = 300,000) | max response, % | AID 2314; in the data active = max response mostly above about 13%, no sharp cut-off; inactive = mostly below about 14%; also: read at 38.3 µM for the half of the compounds with a filed dose; 0% is about no effect
# Pf growth 48h = inhibits P. falciparum growth in the first generation, 48 h. P. falciparum luciferase growth in erythrocytes, 48 h. Potency, µM (highest dose often 28.7 µM), for the others: at the top dose activity change, negative = inhibition, hits mostly inhibitors. actives 5.9% (n = 310,000). AID 504832; also: potency is read from the fitted curve at half-maximal effect; % is scaled to controls: 0 for no effect and ±100 for the full control effect
#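 Parasite viability was followed by luminescence of a genomically integrated firefly luciferase. Cultures held 0.1% parasitemia at 2% hematocrit (final), incubated under 5% CO2 at 37 C.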
# Pf growth 96h = P. falciparum growth inhibition at 96 hours. P. falciparum luciferase reporter growth, 96 h. Potency, µM (series often up to 28.7 µM), for inactives: at the top dose activity change, negative = inhibition, hits mostly inhibitors. actives 6.9% (n = 320,000). AID 504834; also: potency is read from the fitted curve at half-maximal effect; % is scaled to controls: 0 for no effect and ±100 for the full control effect
#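 Compounds incubated with erythrocytes infected by luciferase-expressing P. falciparum (2% hematocrit, 0.05% parasitemia final) for 96 hours, 37 C in 5% CO2. Growth inhibition scored as decreased luciferase luminescence.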
# NS1 function inh = influenza NS1 inhibition; actives 0.4% (n = 270,000); Potency, µM (top dose mostly 46.1 µM), for the others: top-dose activity, positive = more growth; calls by dose curve; also: potency is read from the fitted curve at half-maximal effect; actives are rising curves; nearly all actives have a fitted effect of over 50% in size
#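 Read-out: OD600 growth recovery of NS1-expressing budding yeast. Cells grown overnight at 30C in -URA glucose medium, washed, resuspended and diluted 1:100 in 2% galactose assay medium, pH 6.0. Same strain lacking NS1 served as positive control.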
# Shiga inhibitor = Shiga toxin inhibition; Vero cells, Shiga toxin protein synthesis inhibition reporter; inhibition, % at 38.7 µM; actives 9.2% (n = 290,000); in the data active = inhibition mostly above about 28%, no sharp cut-off; inactive = mostly below about 43%; also: 0% is about no effect
# Sm TGR block = S. mansoni TGR enzyme inhibition | actives 3% (n = 360,000) | Q962Y6 | AID 485364 | Potency, µM (series often up to 114 µM), without a hit: top-dose activity change, negative = inhibition, most hits filed as inhibitors | purified TGR, DTNB reduction, TNB absorbance 405 nm; also: potency is read from the fitted curve at half-maximal effect; % is scaled to controls: 0 for no effect and ±100 for the full control effect; nearly all actives have a fitted effect of over 60% in size
#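 Kinetic colorimetric format: TGR-catalysed, NADPH-driven DTNB reduction monitored via TNB absorbance. Enzyme dispensed at 20 nM; compound exposure 15 min at room temperature before reaction start.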
# * marks the source's active call; other numbers are inactive results; i = inactive; u = inconclusive; x = not tested or not shown; ! = not confirmed by another sample; [ ] = dose if it differs, or a comment. Rows were chosen to be rich in hits. Some 21% of all compounds tested hit in one or more screens of this group. Unless noted, calls follow the shape of the dose curve; as a rule, active = well fitted curve in the direction sought with a large enough effect; inconclusive = small, poorly fitted or top-dose-only effect, or another doubt; inactive = no such curve, though single readings can be large; an effect the other way counts as inactive or inconclusive.
SMILES,CHX counter,Pf growth 48h,Pf growth 96h,NS1 function inh,Shiga inhibitor,Sm TGR block
CCCc1[nH]n(-c2ccc([N+](=O)[O-])cc2)c(=O)c1C=NCCCn1ccnc1,-1,13µM*,14%,6%,-29,-8%[57.1 µM]
Cc1[nH]c2ccccc2c1CCNC(=O)c1ccc2nccnc2c1,15*,2%,-5%,7%,x,-4%
COc1ccc(NC(=O)CC2C(=O)N(c3ccc(OC)cc3)C(=O)N2CCC2=CCCCC2)cc1 (stereo unspecified),x,x,x,x,x,9%
Cc1cccc(-n2ncc3c(NCc4cccnc4)ncnc32)c1,47*,91%,108%,-4%,77*,-18%
CC(C)(C)c1ccc(C(=O)CS(=O)(=O)c2ccccc2)cc1,38*,349%,217%,-28%,88*,0%
CCc1ccc2oc(=O)cc(CN3CCOCC3)c2c1,-1,-13%,x,-4%,-20,6%
CC1CCN(CCc2nc3cc(NC(=O)COc4ccccc4)ccc3n2C)CC1,6,u,u,7%,7,1%
Oc1ccccc1CNCc1ccccc1,3,u,u,x,8,7%
CN(C)S(=O)(=O)N1CCN(CC(O)COc2ccc(-c3ccccc3)cc2)CC1 (stereo unspecified),-1,u,32%,-36%,x,-2%
Cc1c(C#N)c2ccccc2n1CC(=O)NC(C)c1ccccc1 (stereo unspecified),-1,2.9µM*,x,-3%,-8,-17%
O=Cc1c(NCc2cccc(F)c2)c2ccccc2[nH]c1=O,-2,0%,-3%,-12%,-12,5%
Cc1cc(Br)ccc1NC(=O)Cn1cc(S(=O)(=O)N2CCN(c3ccccc3F)CC2)c2ccccc2c1=O,x,x,x,x,x,-1%
CCCc1nnc(NC(=O)c2ccc(S(=O)(=O)N(C)c3ccccc3OC)cc2)s1,x,10µM*,13µM*,x,x,-3%
COc1ccc(S(=O)(=O)N2CCCN(CC(=O)C(C)(C)C)CC2)cc1,-2,u,u,13%,-4,10µM*
O=C(NCc1ccco1)c1sc2cc(Cl)ccc2c1Cl,34*,18%,i,-8%,58*,40µM*
CCNC(C)Cc1cccc(C(F)(F)F)c1 (stereo unspecified),23,-5%,13µM*,x,29,x
CC(C)C(=O)Nc1cccc(NC(=S)NC(=O)c2ccc3c(c2)OCO3)c1,-3,u,-38%,-13%,-20,-24%
CCc1nc2ccccc2c(C(=O)OCC(=O)N(CCOC)c2c(N)n(Cc3ccccc3)c(=O)[nH]c2=O)c1C,x,13µM*,u,x,x,3%
COc1cc(/C=N/NC(=O)CC23CC4CC(CC(C4)C2)C3)cc(Br)c1OCC(=O)N(C)C,-2,13µM*,u,24%,-6,-1%
CCc1ccc(NC(=O)C(CC)Sc2nc3ccsc3c(=O)n2CCC(=O)O)cc1 (stereo unspecified),-1,8%,u,14%,-5,-2%
CN(C)S(=O)(=O)N1CCN(c2ccnc3cc(Cl)ccc23)CC1,4,-19%,0%,-5%,10,-9%
CCC(C)(C)C1CCC(NC(=O)N2CCN(c3ccccc3O)CC2)CC1 (stereo unspecified),8,u,-19%,0%,2,103%
COC(=O)c1ccccc1NC(=O)CSc1nnc(-c2cccnc2)o1,21*,7%,-6%,-10%,65,11%
COc1ccc(C)cc1NC(=O)c1sc2nc(-c3ccc(F)cc3)cn2c1C,x,x,x,x,x,-15%
C/C=C\C=C\C(=O)N1CC2(CC(c3cccc(NC(=O)CC)c3)=NO2)C[C@H]1C(N)=O (stereo partly specified),-2,30%,61%,-4%,-10,2.5µM*
SMILES,CHX counter,Pf growth 48h,Pf growth 96h,NS1 function inh,Shiga inhibitor,Sm TGR block
Cc1ccc(C(=O)N/C(=C\c2cccs2)C(=O)NCCCN2CCOCC2)cc1,-2,25%,29%,1%,-13,-4%
CC(/C=N/NC(=O)c1cc(-c2ccccc2)nc2ccccc12)=C\c1ccco1,-2,-22%,u,22%,-3,2%
O=C(CCCN1C(=O)c2cccc3cccc(c23)C1=O)NC1CCS(=O)(=O)C1 (stereo unspecified),19,u,12µM*,-12%,44,20%
CCN(CC)C(=O)COc1coc(CN2CCN(c3cccc(Cl)c3)CC2)cc1=O,-1,-12%,8.3µM*,6%,-3,-20%
CC(=O)C1=C(C)OC(N)=C(C#N)C1c1cccc([N+](=O)[O-])c1 (stereo unspecified),-2,16%,9%,x,-8,14µM*
CC(=O)c1c(C)[nH]c(C(=O)CN2C(=O)NC3(CCCCC3)C2=O)c1C,x,43%,63%,x,x,-3%
CCN(C(=O)c1ccc2c(=O)n3c(nc2c1)CCCCC3)c1cc(OC)ccc1OC,1,u,u,-7%,-12,-16%
COc1ccc(-c2ccc(SCC(=O)c3cccs3)nn2)cc1,34*,34%,41%,-6%,61*,0%
CSc1nnc(Cn2c(=O)sc3ccccc32)n1CCc1ccccc1,-8,x,13µM*,-45%,-15,-14%
O=C(NCCCN1CCN(c2cccc(Cl)c2)CC1)c1ccc2nc(Cc3ccccc3)oc2c1,x,x,x,x,x,6%
Cc1ccc(NC(=O)CCC(=O)OCc2ccc(Br)cc2)cc1,-3,9%,5%,-1%,-3,-3%
Cc1ccc(C(=O)Nc2cccc(-c3cn4ccccc4n3)c2)cc1,41*,46%,13µM*,-11%,81*,2%
NNS(=O)(=O)c1cc(C(=O)O)cc(C(=O)O)c1,x,x,x,-7%,x,x
CCOc1ccccc1NC(=O)C(=O)/C=C(\O)c1cc(OC)ccc1OC,-2,x,117%,11%,-8,14%
Nc1c(C(=O)NCc2ccco2)nnn1-c1ccccc1,42*,240%,13%,1%,71*,0%
COC(=O)C1=CN(c2cccc(C(F)(F)F)c2)C=C(C(=O)OC)C1c1ccc(O)c(OC)c1,-1,x,u,10%,10,-24%
CCOc1cc2[nH]c(=S)n(CCCOC)c(=O)c2cc1OCC,-2,-8%,6.6µM*,-3%,-11,-3%
Cc1cc(C)cc(NC(=O)C(c2ccccc2)N2CCCC2)c1 (stereo unspecified),-2,-19%,-7%,1%,12,9%
CCCN1C(=O)/C(=C/c2ccc(N3CCCC3)c(C)c2)NC1=S,19*,u,-16%,-17%,50*,-1%
COC(=O)C1=C(C)N(Cc2ccccc2)C(=NCc2cc(OC)c(OC)c(OC)c2)N[C@H]1CCc1ccccc1,-5,13µM*,u,8%,-1,0%
COc1ccccc1N(CC(=O)NCCc1ccccc1)C(=O)CCC(=O)Nc1cc(C)ccn1,-6,-11%,u,-18%,1,-1%
O=C1COc2ccc(S(=O)(=O)N3CCC(C(=O)NCc4ccc(F)cc4)CC3)cc2N1,-8,-2%,50%,-13%,21,3%
COc1ccccc1-n1cc(C(=O)c2cc(Cl)ccc2O)cc(C#N)c1=O,-3,u,u,x,38,-13%
C/C(=N\NC(=O)c1cc(C)nc2ccccc12)c1ccco1,-1,u,-42%[5.75 µM],1%,1,-26%
Cc1ccc(N2C(=O)CC(c3ccsc3)C3=C2CC(C)(C)CC3=O)cc1 (stereo unspecified),-3,u,u,-1%,-7,0%
